# Screening data (PubChem BioAssay)
# Marburg entry inh: Marburg virus entry inhibition | Marburg virus pseudotyped entry inhibition, cell reporter | Potency, µM (doses to about 37.8 µM), actives largely listed as inhibitors | actives 1.8% (n = 300,000); calls by dose curve; tested in HEK293 cells
# Shiga inhibitor: Shiga toxin inhibition; Vero cells, Shiga toxin protein synthesis inhibition reporter; inhibition, % at 38.7 µM; actives 9.2% (n = 290,000); AID 2315; in the data active = inhibition mostly above about 28%, no sharp cut-off; inactive = mostly below about 43%
# LASV entry inh: inhibitors of Lassa virus binding or cell entry; Potency, µM (doses to about 37.9 µM), hits mostly inhibitors; Lassa virus pseudotype entry inhibition, cell reporter; actives 1.2% (n = 300,000); AID 540256; calls by dose curve; tested in HEK293 cells; also: nearly all actives have a fitted effect of over 50% in size
# CHX counter: counter-screen for Shiga toxin inhibitors: cycloheximide protein synthesis inhibition; cell reporter, cycloheximide protein synthesis inhibition counterscreen; AID 2314; max response, %; actives 12% (n = 300,000); in the data active = max response mostly above about 13%, no sharp cut-off; inactive = mostly below about 14%; also: read at 38.3 µM for the half of the compounds with a filed dose
# Numbers stand for hits; i = inactive; ? = inconclusive; nt = not tested or not shown; ! = not active in a repeat. An excerpt weighted towards active compounds, which were near 12% of everything screened.
SMILES,Marburg entry inh,Shiga inhibitor,LASV entry inh,CHX counter
CCCCNC(=O)c1ccccc1SCc1c(C)noc1C,i,i,i,i
Cc1ccc(C)c(NC(=O)CN(C)C(=O)c2ccc(-c3cccc(C(F)(F)F)c3)o2)c1,?,nt,i,nt
COc1ccc(NC(=O)COc2ccccc2C(=O)NCC(c2ccccc2)N(C)C)cc1Cl (configuration not stated),?,i,11.2µM,i
COc1ccc(C(=O)NCc2cccnc2)cc1,i,i,i,i
Cc1ccc(C2C3C(=O)N(c4ccc(C)cc4)C(=O)C3N3CCCN23)cc1 (configuration not stated),nt,i,nt,i
Fc1ccc(CSc2ccc3nnc(-c4cccnc4)n3n2)cc1,i,i,13µM,i
C(=N\n1cnnc1)/c1cn(-c2cccs2)nc1-c1ccccc1,i,66,i,37
N#CC1=C(SCC(=O)c2ccc(Br)cc2)NC2=C(C(=O)CCC2)[C@H]1c1ccco1,8.91µM,nt,nt,nt
CCOC(=O)c1c(C)[nH]c(C(=O)NNC(=O)c2ccccc2)c1C,i,89,?,31
O=C1OC(C(=O)Nc2ccccc2)Cc2ccccc21 (configuration not stated),?,64.1,i,40.9
CC(C)(C=O)C1=CC(=O)c2ccccc2C1=O,?,25.3,?,27.7
COc1ccc(OC)c(-c2nn(-c3ccccc3)cc2C(=O)NCC(c2cccs2)N2CCOCC2)c1 (configuration not stated),i,nt,i,nt
Cc1cccc(NC(=O)c2ccccc2C(=O)O)c1,i,i,i,i
O=C(CSc1ncccc1-c1nc2ccccc2[nH]1)N1CCN(c2ccccc2F)CC1,i,i,i,56
O=C1OCc2cc(NC(=O)C3COc4ccccc4O3)ccc21 (configuration not stated),i,i,i,i
Cc1ccc(C(=O)NC2=NCCS2)cc1Cl,i,44.5,?,37.6
CSc1ncccc1C(=O)NC1CC(C)(C)Cc2c1cnn2-c1ccccc1C (configuration not stated),?,i,?,i
CCc1cccc(CC)c1NC(=O)CCS(=O)(=O)c1ccc2c(c1)CCN2C(C)=O,i,nt,i,nt
O=C(NN=C1CCCC1)c1ccc(Cl)cc1,nt,72.2,nt,40.5
CCCOc1ccc(-c2nnn(CC(=O)N3CCC(C)CC3)n2)cc1,i,i,i,i
CC1CCC(NC(=O)Nc2cccs2)CC1 (configuration not stated),i,43.9,i,24.0
CN(CCCN1CCCCC1)C(=O)c1cc(COc2ccc(F)cc2F)on1,i,i,?,i
CN(Cc1ccccc1)C(NC(=O)c1ccccc1)C(Cl)(Cl)Cl (configuration not stated),i,i,21µM,i
c1ccc(CNc2nc(-c3cccnc3)cs2)cc1,i,i,i,34.1
O=C(OCc1ccccc1)c1cccc(-c2nnc(-c3ccccc3)o2)c1,i,i,i,i
SMILES,Marburg entry inh,Shiga inhibitor,LASV entry inh,CHX counter
Nc1nc(SCc2ccccc2)c2[nH]cnc2n1,nt,i,nt,i
CCN(Cc1ccncc1)C(=O)C1CCN(S(=O)(=O)c2cccs2)CC1,i,i,?,i
Cc1ccc(OCC(O)C(C)NC(C)C)c2c1CCC2 (configuration not stated),16µM,nt,nt,nt
CC1CN(C(=O)c2ccc(NS(=O)(=O)c3ccc(F)cc3)cc2)CC(C)O1 (configuration not stated),nt,i,nt,i
COc1cc(/C=C2\SC(c3ccc(C)cc3)=NC2=O)ccc1O,i,52.1,?,23.5
O=C(NCCc1ccccc1)c1n[nH]c2ccccc12,nt,145,nt,51
Fc1ccccc1Cn1c(-c2ccccc2)nc2ccccc21,i,nt,?,nt
O=C(OCc1ccc(COC(=O)c2ccccn2)cc1)c1ccccn1,i,66,i,30
Cc1[nH]c(=O)c(C#N)c(C)c1CCC(=O)NCc1cccc(C(F)(F)F)c1,i,i,i,i
COc1cccc2cc(-c3nnc(Nc4c(F)cccc4F)s3)c(=O)oc12,nt,nt,i,nt
O=C(NCc1cccnc1)Nc1cccc(NC(=O)NCc2cccnc2)c1,i,i,i,i
Cc1ccc(NC(=O)CSc2ncc(-c3ccccc3)n2C(=O)c2ccccc2)cc1,i,100.4,i,27.8
CCOc1ccc(C2C=C(c3ccccc3)Nc3nnnn32)cc1 (configuration not stated),i,131.1,i,57.6
COC(=O)C1CCN(C(=O)c2oc3c(Cl)cc(C)cc3c2C)CC1,nt,76,nt,47
CN(Cc1nc2ccccc2c(=O)[nH]1)C(=O)c1cc(-c2ccc(Br)cc2)nc2ccccc12,i,nt,i,nt
Cn1c(=O)c2[nH]c(N=Nc3ccc(N)cc3N)nc2n(C)c1=O,nt,i,nt,i
